Results published in PubChem BioAssay (NCATS).
Records with an inconclusive call do not appear. The source made the active and inactive calls. The call rests on the fitted dose curve; in most records, active means well fitted curve in the direction sought with a large enough effect; inconclusive means small, poorly fitted or top-dose-only effect, or another doubt; inactive means no such curve, though single readings can be large; an effect the other way counts as inactive or inconclusive.

Legend:
[1] = Cell Viability - LYMP2-004 (AID 966); further: nearly all actives have a fitted effect of over 65% in size
Summary of the method: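 Cells seeded 2500/well, rested 5 hr at 37 C, dosed across a concentration series, incubated 24 hr at 37 C, then CellTiter-Glo added for 30 min at room temperature and luminescence read. Hill fitting gave AC50.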

[2] = Cell Viability - LYMP2-005 (AID 967); further: series mostly up to about 92 µM
Summary of the method: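 qHTS viability screen in LYMP2-005 cells: 24 h at 37 C with compound, ATP luminescence via CellTiter-Glo, AC50 from Hill curves.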

[3] = Cell Viability - LYMP2-011 (AID 969); further: nearly all actives have a fitted effect of over 60% in size
Summary of the method: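 2500 cells/well, 5 hr 37 C; compound added, 24 hr 37 C; CellTiter-Glo 30 min RT; luminescence. qHTS concentration-response, Hill-equation AC50. Tetraoctylammonium bromide positive control.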

[4] = Cell Viability - LYMP2-013 (AID 970); further: series mostly up to about 92 µM; nearly all actives have a fitted effect of over 55% in size
Summary of the method: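 qHTS; 2500 lymphoblastoid cells/well; 5 hr 37 C settle; cpd 24 hr 37 C; CellTiter-Glo, 30 min RT; luminescence. AC50 = Hill fit.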

[5] = Cell Viability - LYMP2-015 (AID 971); further: nearly all actives have a fitted effect of over 55% in size
Summary of the method: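 Luminescent ATP read-out (CellTiter-Glo) served as the viability measure after lymphoblastoid cells were exposed to compounds for 24 hours at 37 C. Concentration-response data were fitted with the Hill equation to give AC50.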

[6] = Cell Viability - LYMP2-017 (AID 972); further: series mostly up to about 92 µM; nearly all actives have a fitted effect of over 55% in size
Summary of the method: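 2500 cells/well, 5 h 37 C; cpd 24 h 37 C in complete medium; CellTiter-Glo, 30 min RT; luminescence (ATP). AC50 via Hill fit, qHTS.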

[7] = Cell Viability - LYMP2-019 (AID 973); further: nearly all actives have a fitted effect of over 55% in size
Summary of the method: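 Luminescent ATP read-out (CellTiter-Glo, 30 min room temperature) served as the viability measure after 24 hr treatment of lymphoblastoid cells at 37 C. Concentration-response data were fitted to the Hill equation for AC50.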

[8] = Cell Viability - LYMP2-021 (AID 974)
Summary of the method: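 Plate 2500 lymphoblastoid cells per well and incubate 5 hr at 37 C. Add compounds over a concentration range and incubate 24 hr at 37 C. Add CellTiter-Glo, wait 30 min at room temperature, read luminescence.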

[9] = Cell Viability - LYMP2-023 (AID 975)
Summary of the method: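 2500 cells/well, 5 hr 37 C; cpd 24 hr 37 C; CellTiter-Glo, 30 min RT; luminescence. qHTS conc-response, Hill fit -> AC50. Pos ctrl tetraoctylammonium bromide.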

[10] = Cell Viability - LYMP2-025 (AID 976); further: series mostly up to about 92 µM
Summary of the method: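 Seed 2500 LYMP2-025 cells/well; 5 hr at 37 C; add compound; 24 hr at 37 C; add CellTiter-Glo; 30 min RT; read luminescence. AC50 from Hill-modelled concentration-response.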

[11] = Cell Viability - LYMP2-002 (AID 977);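 further: series mostly up to about 92 µM; compound exposure lasted 24 h at 37 °C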
Summary of the method: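 Cytotoxicity is scored as concentration-dependent loss of cellular ATP in a human lymphoblastoid line after 24 hr compound treatment at 37 C. AC50 is obtained by modelling concentration-response data with the Hill equation.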

[12] = Cell Viability - LYMP2-006 (AID 978); further: series mostly up to about 92 µM; nearly all actives have a fitted effect of over 60% in size
Summary of the method: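 Concentration-dependent loss of intracellular ATP in a human lymphoblastoid line after 24 hr treatment at 37 C was measured by CellTiter-Glo luminescence, with AC50 values obtained from standard Hill-equation modelling.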

[13] = Cell Viability - LYMP2-007 (AID 979);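 further: cells exposed to compound for 24 h before reading; nearly all actives have a fitted effect of over 60% in size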
Summary of the method: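 Luminescent ATP signal (CellTiter-Glo) serves as the viability read-out after 24 hr compound treatment of lymphoblastoid cells in complete medium at 37 C. Concentration-response data were fitted to the Hill equation to give AC50 values.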

[14] = Cell Viability - LYMP2-012 (AID 982)
[15] = Cell Viability - LYMP2-016 (AID 984); further: nearly all actives have a fitted effect of over 55% in size
Summary of the method: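 Acute toxicity in a Coriell human lymphoblastoid line is scored as loss of intracellular ATP over 24 h of treatment in complete medium. CellTiter-Glo signal is fitted across concentrations with the Hill equation to give AC50.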

[16] = Cell Viability - LYMP2-018 (AID 985); further: nearly all actives have a fitted effect of over 50% in size
Summary of the method: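 Luminescent ATP signal (CellTiter-Glo, read after 30 min at room temperature) reports viable cells after 24 hr compound treatment at 37 C. Concentration-response data were fitted to the standard Hill equation for AC50.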

[17] = Cell Viability - LYMP2-009 (AID 968)
[18] = Cell Viability - LYMP2-008 (AID 980); further: nearly all actives have a fitted effect of over 60% in size
Summary of the method: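 qHTS, human lymphoblastoid line, 2500 cells/well; 5 hr preincubation, 24 hr compound, 37 C. CellTiter-Glo ATP luminescence. AC50 via Hill equation. Tetraoctylammonium bromide positive control.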

[19] = Cell Viability - LYMP2-010 (AID 981); further: nearly all actives have a fitted effect of over 55% in size
Summary of the method: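 Luminescent ATP signal (CellTiter-Glo) served as the viability read-out. Cells of the human lymphoblastoid line were treated with compound over a concentration range for 24 hours at 37 C, and AC50 values came from Hill-equation modeling.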

[20] = Cell Viability - LYMP2-014 (AID 983); further: series mostly up to about 92 µM; nearly all actives have a fitted effect of over 50% in size
Summary of the method: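 Luminescent ATP signal (CellTiter-Glo, 30 min at room temperature) serves as the viability read-out after 24 hr compound exposure at 37 C. Cells were seeded at 2500 per well and settled 5 hr beforehand.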

Measured: Potency

O=C1C=CCCC1
not listed: [17] | [18] | [19] | [20]
inactive: all other assays above

CC(N)CN (stereo unspecified)
not listed: [2] | [13]
inactive: all other assays above

CCC(C)(C)C(=O)O
not listed: [17]
inactive: all other assays above

O=C(O)CNC(=O)c1ccc([N+](=O)[O-])cc1
not listed: [2] | [19]
inactive: all other assays above

C=CCOC(=O)CCCCCCCC
not listed: [5]
inactive: all other assays above

CN(C)CCCNCCCN
not listed: [14] | [17] | [19]
inactive: all other assays above

Cc1ccccc1C(=O)O
not listed: [2] | [13] | [19]
inactive: all other assays above

C/C(C=O)=C/c1ccccc1
not listed: [5] | [9]
inactive: all other assays above

O=C1OC(=O)c2c(Br)c(Br)c(Br)c(Br)c21
not listed: [2]
inactive: all other assays above

Cc1ccccc1Br
not listed: [2] | [18]
inactive: all other assays above

O=C1OC(=O)c2c(Cl)c(Cl)c(Cl)c(Cl)c21
not listed: [6] | [8] | [18]
inactive: all other assays above

O=C1CCC(=O)O1
not listed: [2] | [18]
inactive: all other assays above

CCOC(C)(C)C
not listed: [6] | [11] | [14]
inactive: all other assays above

COc1ccc(N)c(C)c1
not listed: [2] | [11]
inactive: all other assays above

CCC(C)(C)OC
not listed: [6] | [8] | [19]
inactive: all other assays above

COc1ccccc1[N+](=O)[O-]
not listed: [2] | [18]
inactive: all other assays above

O=[N+]([O-])c1ccc(NCCO)c(OCCO)c1
not listed: [1]
inactive: all other assays above

NC(=O)NC(N)=O
not listed: [2] | [6]
inactive: all other assays above

O=C(O)c1ccccc1[N+](=O)[O-]
not listed: [2] | [11] | [18]
inactive: all other assays above

OC1CCCC1
not listed: [2] | [9]
inactive: all other assays above
